# Measurements from paper PMC7862700, “An all-to-all approach to the identification of sequence-specific readers for epigenetic DNA modifications on cytosine”.
# Experiments:
# Test in all cases: DAPPL (digital affinity profiling via proximity ligation, sequencing); 10 mM Tris-HCl pH 7.5, 50 mM NaCl, 1 mM DTT, 4% glycerol, room temperature, 30 min; GST-TFs on glutathione beads, 16-mer random dsDNA library, 0.1% formaldehyde crosslink after washing; high values mean tight binding
# Conditions in all cases: protein: recombinant; tags: N-terminal GST; dsDNA, one strand shown
# FLI1 = biological target: T1, FLI1 (Homo sapiens, UniProt Q01543 1-452)
# T1 sequence: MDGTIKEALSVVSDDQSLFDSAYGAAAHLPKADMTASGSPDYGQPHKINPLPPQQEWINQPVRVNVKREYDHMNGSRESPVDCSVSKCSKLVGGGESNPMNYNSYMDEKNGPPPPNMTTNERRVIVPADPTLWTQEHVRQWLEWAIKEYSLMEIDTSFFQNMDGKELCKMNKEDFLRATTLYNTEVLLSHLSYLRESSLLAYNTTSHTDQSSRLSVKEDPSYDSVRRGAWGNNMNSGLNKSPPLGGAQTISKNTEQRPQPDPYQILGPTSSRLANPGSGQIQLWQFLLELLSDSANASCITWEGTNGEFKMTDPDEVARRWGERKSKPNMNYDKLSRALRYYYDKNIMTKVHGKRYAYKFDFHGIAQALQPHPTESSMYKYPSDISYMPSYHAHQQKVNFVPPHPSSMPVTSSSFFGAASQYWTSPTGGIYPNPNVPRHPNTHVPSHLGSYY
# Summary of the method: (§1)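 In yeast, human transcription factors were expressed with a GST fusion, then pulled down on glutathione beads and given DNA barcodes. Pooled with a tag-only sample, they were exposed to 200 nmole of a 16-mer random double-stranded DNA library (Tris/NaCl/DTT/glycerol buffer, room temperature, 30 min), washed, crosslinked with 0.1% formaldehyde, proximity-ligated using BsaI/T4 ligase for 1 h at 37 °C, PCR-amplified and read on an Illumina NextSeq500. Each hexamer's frequency of reads for a factor, divided by the matching frequency for the tag-only sample, gives the binding signal.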
# ELK1 = biological target: T2, ELK1 (Homo sapiens, UniProt P19419 1-428)
# T2 sequence: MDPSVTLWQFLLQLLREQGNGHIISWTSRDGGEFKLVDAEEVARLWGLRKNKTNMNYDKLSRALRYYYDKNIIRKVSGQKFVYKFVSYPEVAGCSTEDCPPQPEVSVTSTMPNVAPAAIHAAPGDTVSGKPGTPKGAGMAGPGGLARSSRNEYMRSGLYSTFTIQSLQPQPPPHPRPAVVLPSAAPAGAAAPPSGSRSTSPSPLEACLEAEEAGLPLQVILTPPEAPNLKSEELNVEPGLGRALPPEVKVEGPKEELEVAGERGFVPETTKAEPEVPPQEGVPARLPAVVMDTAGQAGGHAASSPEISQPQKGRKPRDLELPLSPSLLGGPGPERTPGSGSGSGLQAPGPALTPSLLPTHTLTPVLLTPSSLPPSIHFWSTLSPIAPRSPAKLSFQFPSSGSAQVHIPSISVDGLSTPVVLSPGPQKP
# Summary of the method: as §1
# GABPA = biological target: T3, GABPA (Homo sapiens, UniProt Q06546 1-454)
# T3 sequence: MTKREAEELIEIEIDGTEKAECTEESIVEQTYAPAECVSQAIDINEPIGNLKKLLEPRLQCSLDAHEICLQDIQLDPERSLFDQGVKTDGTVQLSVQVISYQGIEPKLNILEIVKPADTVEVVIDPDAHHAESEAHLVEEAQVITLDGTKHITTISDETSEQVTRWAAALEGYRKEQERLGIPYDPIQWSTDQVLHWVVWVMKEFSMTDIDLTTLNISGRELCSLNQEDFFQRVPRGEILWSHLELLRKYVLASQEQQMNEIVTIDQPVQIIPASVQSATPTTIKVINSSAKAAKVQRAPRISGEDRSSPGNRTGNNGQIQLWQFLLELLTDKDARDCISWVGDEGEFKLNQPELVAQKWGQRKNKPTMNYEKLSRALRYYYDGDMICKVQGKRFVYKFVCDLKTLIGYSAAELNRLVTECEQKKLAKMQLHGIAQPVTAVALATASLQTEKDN
# Summary of the method: as §1
# ERG = biological target: T4, ERG (Homo sapiens, UniProt P11308 1-479)
# T4 sequence: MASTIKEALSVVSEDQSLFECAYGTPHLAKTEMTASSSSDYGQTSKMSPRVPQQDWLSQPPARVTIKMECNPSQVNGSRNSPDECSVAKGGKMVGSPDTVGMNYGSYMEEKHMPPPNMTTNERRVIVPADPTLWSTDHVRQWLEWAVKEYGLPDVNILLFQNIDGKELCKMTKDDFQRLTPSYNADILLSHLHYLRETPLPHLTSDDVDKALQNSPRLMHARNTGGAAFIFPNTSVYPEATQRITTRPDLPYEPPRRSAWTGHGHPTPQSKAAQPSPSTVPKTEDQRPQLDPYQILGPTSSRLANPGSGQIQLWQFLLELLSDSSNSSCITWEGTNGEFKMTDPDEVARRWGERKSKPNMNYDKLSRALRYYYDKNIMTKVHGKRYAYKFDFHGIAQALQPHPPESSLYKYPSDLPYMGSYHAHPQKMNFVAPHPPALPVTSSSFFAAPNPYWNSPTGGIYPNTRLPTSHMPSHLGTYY
# Summary of the method: as §1
# ELK3 = biological target: T5, ELK3 (Homo sapiens, UniProt P41970 1-407)
# T5 sequence: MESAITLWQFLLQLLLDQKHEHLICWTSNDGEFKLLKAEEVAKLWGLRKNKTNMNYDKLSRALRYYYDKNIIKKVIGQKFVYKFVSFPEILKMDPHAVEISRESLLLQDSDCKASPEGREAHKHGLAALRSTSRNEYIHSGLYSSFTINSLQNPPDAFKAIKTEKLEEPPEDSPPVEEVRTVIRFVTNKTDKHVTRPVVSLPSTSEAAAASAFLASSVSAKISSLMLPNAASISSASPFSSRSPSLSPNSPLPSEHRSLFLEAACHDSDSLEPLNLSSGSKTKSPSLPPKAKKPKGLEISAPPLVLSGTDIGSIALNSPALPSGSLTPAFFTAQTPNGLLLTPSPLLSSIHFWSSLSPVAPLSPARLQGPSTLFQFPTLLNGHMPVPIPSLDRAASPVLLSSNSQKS
# Summary of the method: as §1
# FEV = biological target: T6, FEV (Homo sapiens, UniProt Q99581 1-238)
# T6 sequence: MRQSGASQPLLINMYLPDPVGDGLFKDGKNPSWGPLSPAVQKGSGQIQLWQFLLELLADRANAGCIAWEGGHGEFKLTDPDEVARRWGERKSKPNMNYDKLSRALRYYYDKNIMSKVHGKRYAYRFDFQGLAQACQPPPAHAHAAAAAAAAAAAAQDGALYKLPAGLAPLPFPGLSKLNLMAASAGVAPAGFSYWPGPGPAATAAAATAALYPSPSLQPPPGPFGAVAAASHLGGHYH
# Summary of the method: as §1
# ETV3L = biological target: T7, ETV3L (Homo sapiens, UniProt Q6ZN32 1-361)
# T7 sequence: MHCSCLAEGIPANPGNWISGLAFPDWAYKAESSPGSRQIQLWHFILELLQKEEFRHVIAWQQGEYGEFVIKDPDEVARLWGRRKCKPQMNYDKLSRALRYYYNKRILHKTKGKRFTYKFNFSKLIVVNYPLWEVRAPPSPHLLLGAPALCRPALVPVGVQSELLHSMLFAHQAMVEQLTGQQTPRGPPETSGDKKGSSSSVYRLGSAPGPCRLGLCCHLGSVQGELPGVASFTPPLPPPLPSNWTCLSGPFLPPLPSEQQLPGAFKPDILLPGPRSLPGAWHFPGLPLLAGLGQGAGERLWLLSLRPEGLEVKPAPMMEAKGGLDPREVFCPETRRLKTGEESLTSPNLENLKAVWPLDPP
# Summary of the method: as §1
# ETS2 = biological target: T8, ETS2 (Homo sapiens, UniProt P15036 1-469)
# T8 sequence: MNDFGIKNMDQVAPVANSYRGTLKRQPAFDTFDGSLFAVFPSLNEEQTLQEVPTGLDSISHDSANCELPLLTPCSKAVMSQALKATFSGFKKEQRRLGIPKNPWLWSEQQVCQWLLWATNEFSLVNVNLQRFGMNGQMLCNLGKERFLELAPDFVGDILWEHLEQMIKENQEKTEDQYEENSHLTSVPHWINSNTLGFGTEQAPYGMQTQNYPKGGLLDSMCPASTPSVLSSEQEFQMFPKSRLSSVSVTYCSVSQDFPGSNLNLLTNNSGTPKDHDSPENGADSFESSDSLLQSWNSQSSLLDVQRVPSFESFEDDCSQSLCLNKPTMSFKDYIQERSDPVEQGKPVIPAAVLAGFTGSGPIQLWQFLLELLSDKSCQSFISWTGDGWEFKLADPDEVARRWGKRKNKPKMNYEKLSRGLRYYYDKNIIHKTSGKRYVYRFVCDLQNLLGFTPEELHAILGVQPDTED
# Summary of the method: as §1
# SPDEF = biological target: T9, SPDEF (Homo sapiens, UniProt O95238 1-335)
# T9 sequence: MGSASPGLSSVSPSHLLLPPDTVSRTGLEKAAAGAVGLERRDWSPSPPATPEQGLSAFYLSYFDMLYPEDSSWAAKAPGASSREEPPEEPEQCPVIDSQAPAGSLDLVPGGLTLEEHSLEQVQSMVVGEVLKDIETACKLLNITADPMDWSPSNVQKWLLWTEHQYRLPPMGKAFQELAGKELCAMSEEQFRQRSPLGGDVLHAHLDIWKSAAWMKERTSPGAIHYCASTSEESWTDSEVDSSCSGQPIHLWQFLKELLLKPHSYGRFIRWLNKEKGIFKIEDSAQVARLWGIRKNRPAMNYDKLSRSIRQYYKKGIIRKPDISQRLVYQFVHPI
# Summary of the method: as §1
# ETV7 = biological target: T10, ETV7 (Homo sapiens, UniProt Q9Y603 1-341)
# T10 sequence: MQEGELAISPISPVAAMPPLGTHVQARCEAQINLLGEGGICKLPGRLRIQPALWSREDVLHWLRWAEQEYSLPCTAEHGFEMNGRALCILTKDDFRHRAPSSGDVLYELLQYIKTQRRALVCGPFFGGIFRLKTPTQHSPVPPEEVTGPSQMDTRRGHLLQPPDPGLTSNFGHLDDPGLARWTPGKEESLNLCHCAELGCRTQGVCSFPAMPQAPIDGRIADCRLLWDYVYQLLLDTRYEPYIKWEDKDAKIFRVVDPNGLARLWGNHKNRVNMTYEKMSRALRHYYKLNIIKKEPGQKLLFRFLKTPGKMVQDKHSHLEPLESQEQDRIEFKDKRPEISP
# Summary of the method: as §1
# ETV3 = biological target: T11, ETV3 (Homo sapiens, UniProt P41162-2 1-143)
# T11 sequence: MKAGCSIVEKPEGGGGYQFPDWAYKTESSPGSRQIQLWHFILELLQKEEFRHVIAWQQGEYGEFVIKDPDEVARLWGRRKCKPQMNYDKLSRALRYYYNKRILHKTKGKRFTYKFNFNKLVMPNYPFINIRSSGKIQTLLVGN
# Summary of the method: as §1
# ETV6 = ETV6 (Homo sapiens, UniProt P41212 1-452)
# Summary of the method: as §1
# Sequence of ETV6 (P41212 whole entry): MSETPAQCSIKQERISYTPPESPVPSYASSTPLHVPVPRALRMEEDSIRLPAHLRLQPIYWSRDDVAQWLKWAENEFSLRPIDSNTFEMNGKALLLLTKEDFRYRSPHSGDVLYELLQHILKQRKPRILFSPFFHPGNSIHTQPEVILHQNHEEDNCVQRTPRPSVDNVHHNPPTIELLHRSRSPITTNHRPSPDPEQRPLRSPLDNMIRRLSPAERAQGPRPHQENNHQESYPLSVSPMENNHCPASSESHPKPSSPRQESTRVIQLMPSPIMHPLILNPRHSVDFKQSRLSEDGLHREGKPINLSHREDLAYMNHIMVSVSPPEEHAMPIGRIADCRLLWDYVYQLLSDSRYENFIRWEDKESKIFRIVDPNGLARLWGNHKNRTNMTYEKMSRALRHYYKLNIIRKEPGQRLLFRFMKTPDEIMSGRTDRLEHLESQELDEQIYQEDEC
sequence,measurement,setting,value
CCGGTG,binding signal,FLI1,"1.04 fold enrichment (6-mer frequency, TF over GST control)"
same,binding signal,ELK1,"1.09 fold enrichment (6-mer frequency, TF over GST control)"
same,binding signal,GABPA,"1.08 fold enrichment (6-mer frequency, TF over GST control)"
same,binding signal,ERG,"1.19 fold enrichment (6-mer frequency, TF over GST control)"
same,binding signal,ELK3,"1.08 fold enrichment (6-mer frequency, TF over GST control)"
same,binding signal,FEV,"1.35 fold enrichment (6-mer frequency, TF over GST control)"
same,binding signal,ETV3L,"1.01 fold enrichment (6-mer frequency, TF over GST control)"
same,binding signal,ETS2,"1.02 fold enrichment (6-mer frequency, TF over GST control)"
same,binding signal,SPDEF,"1.13 fold enrichment (6-mer frequency, TF over GST control)"
same,binding signal,ETV7,"1.04 fold enrichment (6-mer frequency, TF over GST control)"
same,binding signal,ETV3,"1.08 fold enrichment (6-mer frequency, TF over GST control)"
same,binding signal,ETV6,"1.02 fold enrichment (6-mer frequency, TF over GST control)"
